# Reference: article PMC6579518
# Tests used:
# [1] = molecular target: Pumilio homology domain family member 6 (UniProt Q04373); assay: cross-link between two proteins; cross-linking mass spectrometry
# UPF0642 protein YBL028C = UPF0642 protein YBL028C (UniProt P38202); assay: as above
# [2] = molecular target: WD repeat-containing protein JIP5 (UniProt Q06214); assay: as above
# [3] = molecular target: U3 small nucleolar RNA-associated protein 22 (UniProt P53254); assay: cross-link between two proteins; affinity purification or IP with mass spectrometry; cross-linking mass spectrometry
# Sequence of U3 small nucleolar RNA-associated protein 22 (P53254 whole entry): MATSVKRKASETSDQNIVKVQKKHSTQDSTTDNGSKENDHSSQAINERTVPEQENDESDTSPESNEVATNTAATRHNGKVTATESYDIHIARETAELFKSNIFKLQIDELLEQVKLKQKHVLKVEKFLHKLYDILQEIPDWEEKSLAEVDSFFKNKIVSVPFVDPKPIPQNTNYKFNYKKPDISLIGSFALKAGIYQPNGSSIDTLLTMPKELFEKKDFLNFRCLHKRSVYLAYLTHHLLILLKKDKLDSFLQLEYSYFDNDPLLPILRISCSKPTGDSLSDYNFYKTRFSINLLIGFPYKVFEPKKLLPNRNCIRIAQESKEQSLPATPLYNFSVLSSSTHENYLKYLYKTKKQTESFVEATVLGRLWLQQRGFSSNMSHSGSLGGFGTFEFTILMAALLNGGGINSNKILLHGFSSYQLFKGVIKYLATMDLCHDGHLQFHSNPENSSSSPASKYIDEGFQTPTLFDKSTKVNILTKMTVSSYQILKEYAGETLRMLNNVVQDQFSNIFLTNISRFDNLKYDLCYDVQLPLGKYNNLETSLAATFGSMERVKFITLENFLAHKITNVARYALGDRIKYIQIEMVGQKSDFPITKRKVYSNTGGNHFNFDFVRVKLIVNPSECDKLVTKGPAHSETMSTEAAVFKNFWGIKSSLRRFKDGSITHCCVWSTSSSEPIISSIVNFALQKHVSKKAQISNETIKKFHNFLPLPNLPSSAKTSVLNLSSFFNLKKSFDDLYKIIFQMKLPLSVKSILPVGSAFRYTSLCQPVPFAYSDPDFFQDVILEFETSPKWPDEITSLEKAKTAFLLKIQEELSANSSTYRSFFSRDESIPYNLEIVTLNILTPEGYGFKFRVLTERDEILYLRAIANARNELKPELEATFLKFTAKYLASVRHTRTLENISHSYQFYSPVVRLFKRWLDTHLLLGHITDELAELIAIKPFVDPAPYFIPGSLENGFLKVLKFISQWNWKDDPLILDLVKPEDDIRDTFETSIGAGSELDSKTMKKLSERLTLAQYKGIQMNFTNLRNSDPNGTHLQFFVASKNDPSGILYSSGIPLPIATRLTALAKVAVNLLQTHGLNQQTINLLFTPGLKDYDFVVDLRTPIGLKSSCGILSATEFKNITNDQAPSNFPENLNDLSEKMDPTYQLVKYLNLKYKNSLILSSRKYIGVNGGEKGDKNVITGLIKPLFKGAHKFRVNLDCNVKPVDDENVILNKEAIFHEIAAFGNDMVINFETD
# Sequence of UPF0642 protein YBL028C (P38202 whole entry): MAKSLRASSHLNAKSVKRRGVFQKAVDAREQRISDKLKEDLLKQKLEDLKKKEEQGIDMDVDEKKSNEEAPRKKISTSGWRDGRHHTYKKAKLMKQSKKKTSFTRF
# Sequence of Large ribosomal subunit protein uL5A, P0C0W9 (P0C0W9 whole entry): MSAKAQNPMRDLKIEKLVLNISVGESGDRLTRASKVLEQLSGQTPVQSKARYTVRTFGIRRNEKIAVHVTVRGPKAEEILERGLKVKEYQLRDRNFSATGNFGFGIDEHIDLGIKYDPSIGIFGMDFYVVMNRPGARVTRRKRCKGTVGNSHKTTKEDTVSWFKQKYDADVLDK
# Sequence of Heat shock protein SSA1, P10591 (P10591 whole entry): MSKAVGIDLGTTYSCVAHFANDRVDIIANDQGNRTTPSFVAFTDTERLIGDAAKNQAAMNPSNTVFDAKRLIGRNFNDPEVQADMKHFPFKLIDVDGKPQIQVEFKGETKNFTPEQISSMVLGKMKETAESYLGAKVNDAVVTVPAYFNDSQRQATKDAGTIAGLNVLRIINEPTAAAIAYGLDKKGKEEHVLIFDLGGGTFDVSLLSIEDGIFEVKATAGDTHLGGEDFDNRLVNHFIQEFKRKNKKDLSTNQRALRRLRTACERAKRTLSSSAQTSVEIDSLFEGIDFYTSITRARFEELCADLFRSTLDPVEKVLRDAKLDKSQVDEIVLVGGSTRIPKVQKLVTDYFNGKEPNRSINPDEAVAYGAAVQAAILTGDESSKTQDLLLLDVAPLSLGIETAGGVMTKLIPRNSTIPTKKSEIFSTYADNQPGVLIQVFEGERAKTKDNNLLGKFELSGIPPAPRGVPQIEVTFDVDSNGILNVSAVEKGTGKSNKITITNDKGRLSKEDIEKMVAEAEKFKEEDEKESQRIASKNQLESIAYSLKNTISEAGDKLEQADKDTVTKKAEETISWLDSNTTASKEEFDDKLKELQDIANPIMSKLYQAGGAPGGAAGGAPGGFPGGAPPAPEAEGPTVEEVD
# Sequence of Large ribosomal subunit protein uL1A, P0CX43 (P0CX43 whole entry): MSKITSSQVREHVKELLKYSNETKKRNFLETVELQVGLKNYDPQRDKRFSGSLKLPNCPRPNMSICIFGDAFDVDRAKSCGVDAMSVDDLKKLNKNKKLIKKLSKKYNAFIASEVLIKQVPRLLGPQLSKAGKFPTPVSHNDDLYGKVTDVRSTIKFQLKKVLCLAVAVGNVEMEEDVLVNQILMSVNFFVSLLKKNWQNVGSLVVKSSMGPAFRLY
# Sequence of WD repeat-containing protein JIP5 (Q06214 whole entry): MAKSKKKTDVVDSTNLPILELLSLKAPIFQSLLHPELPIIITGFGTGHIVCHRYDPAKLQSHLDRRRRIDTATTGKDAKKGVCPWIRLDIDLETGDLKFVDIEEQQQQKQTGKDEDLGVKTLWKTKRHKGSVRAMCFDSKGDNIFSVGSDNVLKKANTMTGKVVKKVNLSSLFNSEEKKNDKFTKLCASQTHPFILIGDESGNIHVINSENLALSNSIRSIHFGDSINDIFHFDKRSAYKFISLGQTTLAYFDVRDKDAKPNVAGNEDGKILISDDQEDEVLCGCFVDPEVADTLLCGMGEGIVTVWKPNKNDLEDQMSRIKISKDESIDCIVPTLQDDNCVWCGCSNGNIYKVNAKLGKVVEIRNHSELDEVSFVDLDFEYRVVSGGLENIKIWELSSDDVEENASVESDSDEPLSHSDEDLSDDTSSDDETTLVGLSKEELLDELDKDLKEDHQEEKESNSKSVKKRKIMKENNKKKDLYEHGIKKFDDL
# Sequence of Pumilio homology domain family member 6 (Q04373 whole entry, the tested form may be a part): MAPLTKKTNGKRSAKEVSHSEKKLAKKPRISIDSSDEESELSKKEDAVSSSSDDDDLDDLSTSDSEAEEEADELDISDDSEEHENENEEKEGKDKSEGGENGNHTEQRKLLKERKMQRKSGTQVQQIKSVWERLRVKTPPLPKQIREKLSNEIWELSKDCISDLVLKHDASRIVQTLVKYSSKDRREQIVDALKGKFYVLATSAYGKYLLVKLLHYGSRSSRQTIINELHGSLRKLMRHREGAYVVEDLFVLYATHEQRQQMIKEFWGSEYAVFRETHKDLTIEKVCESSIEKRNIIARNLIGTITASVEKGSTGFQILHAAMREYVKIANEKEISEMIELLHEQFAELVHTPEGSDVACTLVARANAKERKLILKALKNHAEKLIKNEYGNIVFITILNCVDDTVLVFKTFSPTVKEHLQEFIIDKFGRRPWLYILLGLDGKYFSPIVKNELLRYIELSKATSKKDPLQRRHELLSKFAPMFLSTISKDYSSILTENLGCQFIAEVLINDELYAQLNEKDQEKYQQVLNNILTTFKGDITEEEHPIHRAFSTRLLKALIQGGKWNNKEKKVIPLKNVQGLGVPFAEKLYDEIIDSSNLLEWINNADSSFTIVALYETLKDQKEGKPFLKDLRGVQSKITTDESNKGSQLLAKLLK
# Sequence of Large ribosomal subunit protein uL3, P14126 (P14126 whole entry): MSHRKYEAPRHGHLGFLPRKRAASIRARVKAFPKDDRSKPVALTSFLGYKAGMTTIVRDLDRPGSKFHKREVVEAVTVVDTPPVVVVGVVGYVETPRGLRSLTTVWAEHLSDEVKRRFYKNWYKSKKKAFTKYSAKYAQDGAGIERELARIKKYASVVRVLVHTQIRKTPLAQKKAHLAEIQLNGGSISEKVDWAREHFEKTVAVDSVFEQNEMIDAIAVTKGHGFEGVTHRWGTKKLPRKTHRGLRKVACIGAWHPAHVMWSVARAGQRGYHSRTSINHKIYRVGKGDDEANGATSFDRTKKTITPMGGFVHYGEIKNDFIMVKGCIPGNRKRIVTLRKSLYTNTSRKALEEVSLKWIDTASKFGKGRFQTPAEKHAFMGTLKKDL
substance,measurement,setting,value
"Large ribosomal subunit protein uL5A, P0C0W9",listed as a hit,[1],yes
"Large ribosomal subunit protein uL3, P14126",listed as a hit,UPF0642 protein YBL028C,yes
"Large ribosomal subunit protein uL6A, P05738",listed as a hit,UPF0642 protein YBL028C,yes
"Large ribosomal subunit protein uL1A, P0CX43",listed as a hit,[2],yes
"Heat shock protein SSA1, P10591",listed as a hit,[3],yes
